We go through six compounds from PubChem BioAssay (EPA / NIEHS).

Experiment [1] addresses Bile acid receptor (Homo sapiens) (UniProt Q96RI1). Kind of experiment: ATG_IR1_CIS: Attagene CIS-FACTORIAL HepG2 Assay for human Nuclear Receptor Subfamily 1 Group H Member 4 (NR1H4), IR1 submotif (AID 2282946). The conditions noted are these: IR1 reporter transcription, actives raise or lower the signal. An outline of the steps:
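Readout: reporter transcript levels by RT-PCR with fluorescent capillary electrophoresis, from HepG2 cells transiently transfected with multiplexed cis-regulated reporters and dosed 24 h. Gain- or loss-of-signal fitted versus DMSO negative control.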

Experiment [2] in a line: ATG_GRE_CIS: Attagene CIS-FACTORIAL HepG2 Assay for human Glucocorticoid Response Elements (GRE) (AID 2282947). Conditions: HepG2 GRE cis-reporter, Attagene multiplex mRNA; actives raise or lower the signal. An outline of the steps:
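Cells (HepG2) bearing transfected cis-promoter reporter transcription units were treated with chemical for 24 hours. Reporter mRNA was measured via RT-PCR with capillary electrophoresis, and activity was fitted in both directions relative to DMSO.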

Experiment [3] in a line: ATG_ISRE_CIS: Attagene CIS-FACTORIAL HepG2 Assay for human Interferon Regulatory Factor 1 (IRF1) binding to an Interferon-Stimulated Response Element (ISRE) (AID 2282948). Conditions: HepG2 ISRE cis-reporter (Attagene), mRNA transcription readout; actives raise or lower the signal. The method, boiled down: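 Multiplexed mRNA reporter readout in human liver HepG2 cells: cis-element-driven reporters transfected, compound added for 24 h, transcripts amplified, fluorescently labelled and sized by capillary electrophoresis; curve fitting bidirectional against DMSO.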

Experiment [4] in a line: ATG_M_32_CIS: Attagene CIS-FACTORIAL HepG2 Assay for M32 Transcription Factor (Internal Marker) (AID 2282949).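 Note: background control marker of the multiplexed CIS panel rather than a real target.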 Conditions: HepG2 Attagene cis-factorial M32 reporter, mRNA; actives raise or lower the signal. The method, boiled down:
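HepG2 transfectants (cis-regulated reporter transcription units) dosed 24 h. Reporter mRNA by RT-PCR plus CE, analysed as gain or loss relative to DMSO.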

The nature of experiment [5]: ATG_M_06_CIS: Attagene CIS-FACTORIAL HepG2 Assay for M06 Transcription Factor (Internal Marker) (AID 2282950). The conditions noted are these: HepG2 Attagene CIS-FACTORIAL M06 internal marker reporter; actives raise or lower the signal. The method, boiled down:
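Read-out is fluorescence of labelled reporter cDNA fragments resolved by capillary electrophoresis after RT-PCR. Cells: HepG2 carrying transfected cis-promoter reporter units, treated 24 h. Gain or loss of signal fitted relative to DMSO.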

For experiment [6], the target named is Hypoxia-inducible factor 1-alpha (Homo sapiens) (UniProt Q16665). As to the kind of experiment: ATG_HIF1a_CIS: Attagene CIS-FACTORIAL HepG2 Assay for human Hypoxia Inducible Factor 1 (HIF1A) (AID 2282951). The conditions noted are these: HepG2 Attagene cis-factorial HIF1a reporter transcription; actives raise or lower the signal. The method, boiled down: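 Dosed 24 h, transfected HepG2 cells yielded total RNA whose reporter transcripts were RT-PCR-amplified and sized by capillary electrophoresis using fluorescent labelling; DMSO defined baseline, with gain and loss of signal both fitted.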
Hypoxia-inducible factor 1-alpha (Homo sapiens), sequence (Q16665 whole entry, looked up): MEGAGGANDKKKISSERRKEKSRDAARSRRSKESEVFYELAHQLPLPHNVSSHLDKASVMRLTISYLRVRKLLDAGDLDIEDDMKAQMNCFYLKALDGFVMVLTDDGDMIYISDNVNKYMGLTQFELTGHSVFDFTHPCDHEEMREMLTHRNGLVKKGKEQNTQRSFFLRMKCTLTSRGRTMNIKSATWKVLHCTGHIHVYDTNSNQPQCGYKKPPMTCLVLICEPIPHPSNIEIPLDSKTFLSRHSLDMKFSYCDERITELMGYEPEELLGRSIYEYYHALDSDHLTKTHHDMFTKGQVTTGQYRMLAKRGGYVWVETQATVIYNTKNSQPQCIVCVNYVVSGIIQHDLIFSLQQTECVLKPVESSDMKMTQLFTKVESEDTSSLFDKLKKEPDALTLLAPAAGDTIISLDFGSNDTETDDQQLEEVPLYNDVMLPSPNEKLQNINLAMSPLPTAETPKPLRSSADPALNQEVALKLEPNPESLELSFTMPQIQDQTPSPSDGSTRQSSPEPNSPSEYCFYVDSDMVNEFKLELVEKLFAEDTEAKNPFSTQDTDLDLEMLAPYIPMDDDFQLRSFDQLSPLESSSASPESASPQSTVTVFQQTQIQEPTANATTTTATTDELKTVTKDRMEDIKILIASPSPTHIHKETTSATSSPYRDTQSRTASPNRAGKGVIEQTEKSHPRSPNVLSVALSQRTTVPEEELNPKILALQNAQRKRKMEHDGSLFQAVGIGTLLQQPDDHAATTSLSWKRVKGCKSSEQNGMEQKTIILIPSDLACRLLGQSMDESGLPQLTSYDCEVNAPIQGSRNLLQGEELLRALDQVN

Experiment [7] in a line: ATG_MRE_CIS: Attagene CIS-FACTORIAL HepG2 Assay for human Metal Responsive Element (MRE) (AID 2282954). Conditions: HepG2 MRE cis-reporter transcription, Attagene multiplex; actives raise or lower the signal. An outline of the steps:
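Cells were transfected with cis-promoter reporter transcription units, then dosed for 24 h. RNA was reverse-transcribed, amplified, fluorescently labelled and resolved by capillary electrophoresis, and activity was fitted in both directions relative to DMSO.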

A short description of experiment [8]: ATG_PBREM_CIS: Attagene CIS-FACTORIAL HepG2 Assay for human Phenobarbital-responsive Enhancer Module (PBREM) (AID 2282955). The conditions noted are these: HepG2 PBREM cis-reporter, Attagene multiplexed transcription; actives raise or lower the signal. An outline of the steps: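 Transfected liver-derived HepG2 cells exposed 24 h; PBREM reporter transcript quantified via RT-PCR and capillary electrophoresis, with activity in either direction referenced to DMSO.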

In experiment [9] the target is Paired box protein Pax-6 (Homo sapiens) (UniProt P26367). As to the kind of experiment: ATG_Pax6_CIS: Attagene CIS-FACTORIAL HepG2 Assay for human Paired Box 6 (PAX6) (AID 2282956). The conditions noted are these: HepG2 CIS-FACTORIAL PAX6 reporter transcription, RNA readout; actives raise or lower the signal. An outline of the steps: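 Fluorescent RT-PCR products separated by capillary electrophoresis report PAX6-linked promoter mRNA in HepG2 cells 24 h post-dose. Curves fitted bidirectionally, DMSO as negative control.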
Paired box protein Pax-6 (Homo sapiens), sequence (P26367 whole entry, looked up): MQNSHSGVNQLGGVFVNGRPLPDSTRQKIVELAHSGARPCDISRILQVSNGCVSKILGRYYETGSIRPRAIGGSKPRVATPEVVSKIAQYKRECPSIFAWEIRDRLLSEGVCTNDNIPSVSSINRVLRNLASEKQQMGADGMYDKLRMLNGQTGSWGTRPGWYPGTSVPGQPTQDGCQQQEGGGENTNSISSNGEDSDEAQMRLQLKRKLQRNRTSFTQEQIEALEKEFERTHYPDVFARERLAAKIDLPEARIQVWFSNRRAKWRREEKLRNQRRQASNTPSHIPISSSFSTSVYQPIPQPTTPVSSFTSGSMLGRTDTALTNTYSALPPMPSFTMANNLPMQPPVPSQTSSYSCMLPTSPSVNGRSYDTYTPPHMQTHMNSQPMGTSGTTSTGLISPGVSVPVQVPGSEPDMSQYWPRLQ

Experiment [10] is described as follows: ATG_PXRE_CIS: Attagene CIS-FACTORIAL HepG2 Assay for human Pregnane X Receptor Element (PXRE) (AID 2282957). The conditions noted are these: HepG2 Attagene CIS-FACTORIAL PXRE reporter, mRNA; actives raise or lower the signal. An outline of the steps:
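Using HepG2 transfected with multiple reporter transcription units, endogenous factor-driven transcription was scored as reporter mRNA after 24 h exposure.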

Experiment [11] can be described thus: ATG_RORE_CIS: Attagene CIS-FACTORIAL HepG2 Assay for human RAR-related Orphan Receptor Element (RORE) (AID 2282959). The conditions noted are these: HepG2 Attagene cis-factorial RORE reporter, mRNA; actives raise or lower the signal. An outline of the steps: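 Transiently transfected HepG2 reporter cells were treated 24 h. Reporter transcripts were detected by RT-PCR and capillary electrophoresis, with bidirectional fitting against DMSO.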

Experiment [12] in a line: ATG_Sox_CIS: Attagene CIS-FACTORIAL HepG2 Assay for human SRY-box transcription factor (SOX) (AID 2282960). The conditions noted are these: HepG2 Attagene cis-factorial SOX reporter, mRNA; actives raise or lower the signal. An outline of the steps:
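Gain- or loss-of-signal endpoint, fitted bidirectionally with DMSO as negative control. Based on reporter mRNA from transfected HepG2 cells harvested 24 h post-treatment and quantified via RT-PCR and capillary electrophoresis.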

The target in experiment [13] is Transcription factor Sp1 (Homo sapiens) (UniProt P08047). Kind of experiment: ATG_Sp1_CIS: Attagene CIS-FACTORIAL HepG2 Assay for human Specificity Protein 1 (Sp1) (AID 2282961). The conditions noted are these: HepG2 Sp1 cis-reporter transcription, actives raise or lower the signal. The method, boiled down:
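Endpoint reflects endogenous Sp1 transcriptional activity, not an exogenous fusion protein: HepG2 cells with transfected cis-regulated reporters, 24 h dosing, RT-PCR/capillary electrophoresis mRNA read-out, DMSO-normalised bidirectional fit.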

Experiment [14] can be described thus: ATG_SREBP_CIS: Attagene CIS-FACTORIAL HepG2 Assay for human Sterol Regulatory Element Binding (SREBP) (AID 2282962). Conditions: HepG2 Attagene cis-factorial SREBP reporter, mRNA; actives raise or lower the signal. An outline of the steps: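 Endogenous factor activity is measured in HepG2 through multiplexed reporter units under cis-element control. Following a 24 h incubation, reporter transcripts are reverse-transcribed, PCR-amplified and sized by capillary electrophoresis; activity is fitted in both directions relative to DMSO.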

For experiment [15], the target named is Signal transducer and activator of transcription 3 (Homo sapiens) (UniProt P40763). As to the kind of experiment: ATG_STAT3_CIS: Attagene CIS-FACTORIAL HepG2 Assay for human Signal Transducer and Activator of Transcription 3 (STAT3) (AID 2282963). The conditions noted are these: HepG2, Attagene cis-factorial STAT3 reporter transcription; actives raise or lower the signal. An outline of the steps: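 HepG2, MRTU-transfected, 24 h dosing. RNA → RT → PCR → FAM label → HpaI → CE. Bidirectional fit vs DMSO.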
Signal transducer and activator of transcription 3 (Homo sapiens), sequence (P40763 whole entry, looked up): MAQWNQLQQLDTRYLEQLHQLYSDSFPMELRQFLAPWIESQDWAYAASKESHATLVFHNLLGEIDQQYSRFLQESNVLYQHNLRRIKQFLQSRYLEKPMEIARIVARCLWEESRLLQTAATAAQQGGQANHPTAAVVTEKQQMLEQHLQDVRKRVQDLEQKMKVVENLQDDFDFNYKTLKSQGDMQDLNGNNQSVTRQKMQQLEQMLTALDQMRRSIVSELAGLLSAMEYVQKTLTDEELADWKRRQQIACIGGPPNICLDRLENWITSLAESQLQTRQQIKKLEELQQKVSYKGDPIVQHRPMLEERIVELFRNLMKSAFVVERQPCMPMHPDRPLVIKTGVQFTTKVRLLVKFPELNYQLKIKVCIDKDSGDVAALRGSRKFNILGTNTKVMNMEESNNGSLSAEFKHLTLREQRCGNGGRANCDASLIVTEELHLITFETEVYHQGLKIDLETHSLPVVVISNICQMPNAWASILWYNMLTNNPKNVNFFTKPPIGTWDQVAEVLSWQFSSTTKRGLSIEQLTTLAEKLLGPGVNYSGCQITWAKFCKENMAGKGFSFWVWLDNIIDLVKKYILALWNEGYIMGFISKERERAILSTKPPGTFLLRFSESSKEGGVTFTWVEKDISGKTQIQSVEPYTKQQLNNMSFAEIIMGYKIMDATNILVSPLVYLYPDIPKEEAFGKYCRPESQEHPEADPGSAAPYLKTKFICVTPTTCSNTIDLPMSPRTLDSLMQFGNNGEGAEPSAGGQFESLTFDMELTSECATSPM

Experiment [16] can be described thus: ATG_TA_CIS: Attagene CIS-FACTORIAL HepG2 Assay for human TA Basal Promoter (AID 2282964). The conditions noted are these: HepG2 Attagene CIS-factorial TA basal promoter reporter; actives raise or lower the signal. The method, boiled down: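 Read-out: fluorescent reporter-transcript fragments resolved by capillary electrophoresis after RT-PCR and HpaI digestion. Source: HepG2 cells carrying transiently transfected multi-reporter cis constructs, treated 24 h. Endpoint fitted bidirectionally relative to DMSO.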

Experiment [17] in a line: ATG_TCF_b_cat_CIS: Attagene CIS-FACTORIAL HepG2 Assay for human T-Cell-Factor with beta-catenin (TCF/b-cat) (AID 2282965). Conditions: HepG2 TCF/beta-catenin cis-reporter transcription, actives raise or lower the signal. An outline of the steps:
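In this cis-format system, transfected HepG2 cells report endogenous transcription factor activity. Readout after 24 h exposure is reporter transcript abundance from RT-PCR and capillary electrophoresis, analysed for gain or loss of signal versus DMSO.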

Experiment [18] deals with Hepatocyte nuclear factor 6 (Homo sapiens) (UniProt Q9UBC0). As to the kind of experiment: ATG_HNF6_CIS: Attagene CIS-FACTORIAL HepG2 Assay for human Hepatocyte Nuclear Factor 6 (HNF6) (AID 2282952). Conditions: HepG2 Attagene cis-factorial HNF6 reporter transcription; actives raise or lower the signal. An outline of the steps: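 Using cis-element reporters in HepG2 liver cells, the assay tracks endogenous factor-driven transcription 24 h post-dosing. Signal comes from 6-FAM-labelled, HpaI-digested RT-PCR fragments, with gain or loss scored against DMSO.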
Hepatocyte nuclear factor 6 (Homo sapiens), sequence (Q9UBC0 whole entry, looked up, the tested form may be a part): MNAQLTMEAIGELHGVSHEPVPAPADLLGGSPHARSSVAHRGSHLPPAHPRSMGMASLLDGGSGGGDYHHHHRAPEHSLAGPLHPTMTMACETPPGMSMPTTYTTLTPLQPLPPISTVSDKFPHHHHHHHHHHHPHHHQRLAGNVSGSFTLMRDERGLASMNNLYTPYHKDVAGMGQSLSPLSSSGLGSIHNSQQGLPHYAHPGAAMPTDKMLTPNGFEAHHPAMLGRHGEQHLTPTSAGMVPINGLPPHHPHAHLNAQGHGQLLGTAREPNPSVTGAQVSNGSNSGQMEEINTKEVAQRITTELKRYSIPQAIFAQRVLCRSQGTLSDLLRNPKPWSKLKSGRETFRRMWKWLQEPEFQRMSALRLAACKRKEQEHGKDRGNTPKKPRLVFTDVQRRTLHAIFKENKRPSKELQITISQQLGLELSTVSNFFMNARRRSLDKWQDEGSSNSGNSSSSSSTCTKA

Experiment [19] addresses Heat shock factor protein 1 (Homo sapiens) (UniProt Q00613). As to the kind of experiment: ATG_HSE_CIS: Attagene CIS-FACTORIAL HepG2 Assay for human Heat Shock Transcription Factor 1 (HSE) (AID 2282953). Conditions: HepG2 HSE cis-reporter, Attagene RNA transcription; actives raise or lower the signal. The method, boiled down: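 HepG2, transient MRTU transfection, cis-promoter reporters (endogenous TF activity). 24 h compound. RNA → oligo(dT) RT → PCR → 6-FAM primer extension → HpaI cut → CE. Bidirectional fit vs DMSO.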

A short description of experiment [20]: ATG_PPRE_CIS: Attagene CIS-FACTORIAL HepG2 Assay for human Peroxisome Proliferator-activated Response Element (PPRE) (AID 2282958). Conditions: HepG2 PPRE cis-element reporter, Attagene transcription factor profiling; actives raise or lower the signal. The method, boiled down: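 Measured endpoint: PPRE-controlled reporter mRNA, detected by RT-PCR and capillary electrophoresis fluorescence, from transiently transfected HepG2 cells 24 h after dosing. Curves fitted in both directions using DMSO baseline.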

The source made the active and inactive calls. Rule for the calls: active = hit-call score of the fitted dose curve at least 0.9, where 1 is the maximum; inactive = score below 0.9.

Bile acid receptor (Homo sapiens), sequence (Q96RI1 whole entry, looked up): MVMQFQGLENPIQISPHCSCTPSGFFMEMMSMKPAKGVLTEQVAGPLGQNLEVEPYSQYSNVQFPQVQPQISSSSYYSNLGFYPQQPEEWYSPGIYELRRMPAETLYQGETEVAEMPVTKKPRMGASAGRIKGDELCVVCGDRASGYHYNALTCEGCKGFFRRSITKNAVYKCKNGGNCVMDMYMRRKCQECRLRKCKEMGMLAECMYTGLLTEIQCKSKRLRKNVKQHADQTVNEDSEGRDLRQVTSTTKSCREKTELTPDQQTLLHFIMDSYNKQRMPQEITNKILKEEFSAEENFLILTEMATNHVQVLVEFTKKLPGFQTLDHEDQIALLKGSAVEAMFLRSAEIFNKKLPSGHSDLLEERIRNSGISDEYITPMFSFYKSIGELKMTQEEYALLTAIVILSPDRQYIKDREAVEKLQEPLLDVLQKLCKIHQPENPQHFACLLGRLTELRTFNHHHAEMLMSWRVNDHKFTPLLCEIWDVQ
Transcription factor Sp1 (Homo sapiens), sequence (P08047 whole entry, looked up, the tested form may be a part): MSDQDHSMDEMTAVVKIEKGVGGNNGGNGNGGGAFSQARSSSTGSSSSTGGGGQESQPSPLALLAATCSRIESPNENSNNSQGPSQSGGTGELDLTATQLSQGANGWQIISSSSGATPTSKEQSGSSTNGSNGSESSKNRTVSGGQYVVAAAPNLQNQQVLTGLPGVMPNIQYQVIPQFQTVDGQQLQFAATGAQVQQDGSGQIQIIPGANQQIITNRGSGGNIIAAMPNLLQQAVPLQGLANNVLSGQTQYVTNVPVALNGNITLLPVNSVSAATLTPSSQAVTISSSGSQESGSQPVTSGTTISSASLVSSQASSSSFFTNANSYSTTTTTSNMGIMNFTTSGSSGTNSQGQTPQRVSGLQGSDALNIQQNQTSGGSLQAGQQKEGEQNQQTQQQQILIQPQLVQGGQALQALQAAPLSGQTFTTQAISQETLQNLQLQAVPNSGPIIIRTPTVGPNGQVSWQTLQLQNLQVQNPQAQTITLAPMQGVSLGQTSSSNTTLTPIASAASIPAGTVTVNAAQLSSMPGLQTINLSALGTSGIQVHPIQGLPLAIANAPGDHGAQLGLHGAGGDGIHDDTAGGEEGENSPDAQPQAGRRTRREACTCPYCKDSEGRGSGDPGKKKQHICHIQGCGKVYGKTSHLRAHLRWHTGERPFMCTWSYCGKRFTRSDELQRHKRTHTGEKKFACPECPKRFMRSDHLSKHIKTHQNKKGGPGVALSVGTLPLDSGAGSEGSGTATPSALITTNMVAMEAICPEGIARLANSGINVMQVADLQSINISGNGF
Heat shock factor protein 1 (Homo sapiens), sequence (Q00613 whole entry, looked up): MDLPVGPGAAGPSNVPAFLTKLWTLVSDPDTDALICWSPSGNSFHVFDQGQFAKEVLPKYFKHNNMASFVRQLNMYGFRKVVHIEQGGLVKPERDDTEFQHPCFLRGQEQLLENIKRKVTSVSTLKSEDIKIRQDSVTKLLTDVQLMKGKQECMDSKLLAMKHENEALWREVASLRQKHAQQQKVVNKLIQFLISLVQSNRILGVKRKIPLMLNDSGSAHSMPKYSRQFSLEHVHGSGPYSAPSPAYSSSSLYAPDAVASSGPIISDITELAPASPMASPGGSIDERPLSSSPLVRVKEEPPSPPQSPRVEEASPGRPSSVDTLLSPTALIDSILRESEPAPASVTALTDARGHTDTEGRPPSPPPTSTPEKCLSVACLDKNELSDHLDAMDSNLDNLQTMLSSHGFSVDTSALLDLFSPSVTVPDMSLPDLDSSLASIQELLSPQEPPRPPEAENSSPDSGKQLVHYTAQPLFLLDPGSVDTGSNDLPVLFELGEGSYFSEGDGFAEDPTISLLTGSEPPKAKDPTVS

With `CCCCCCCCCC(C)C=O` (stereo not drawn), the result in experiment [1], in [2], in experiment [3], in experiment [4], in experiment [5] and in experiment [6] was inactive. Besides, the result in [7], in experiment [8], in experiment [9], in experiment [11], in experiment [12] and in [13] was inactive. Also, the result in experiment [14], in experiment [15], in experiment [16] and in experiment [17] was inactive. Besides, the AC50 – broadly, the midpoint of the concentration-response curve, whichever way the signal moves – in [10] is 51.1 µM (active).

Take `COC(=O)c1ccc(OC)cc1`: the call in [1], in [2], in experiment [3], in experiment [4], in experiment [5] and in [6] was inactive. Further, the compound was called inactive in experiment [18], in [7], in experiment [8], in experiment [9], in experiment [10] and in [12]. In addition, the call in experiment [13], in experiment [14], in [15] and in experiment [16] was inactive.

For the compound `CSc1c(Cl)c(Cl)c(Cl)c(Cl)c1Cl`, the half-maximal activity concentration (AC50) in experiment [1] is 5.76 µM (active); in [3], 27.9 µM (active); in experiment [7], 100 µM (active); in experiment [9], 100 µM (active); in experiment [10], 2.94 µM (active); in experiment [13] it was 72.8 µM (active). Also, the values for the AC50 in experiment [14] and in [17] were 135 µM (active) and 50.3 µM (active), respectively. Also, the result in experiment [2], in experiment [4], in [5], in experiment [18], in experiment [19] and in [8] was inactive. In addition, the outcome in experiment [11], in experiment [15] and in experiment [16] was inactive.

On to `C1CCOC1`, for which the call in [1], in experiment [2], in experiment [3], in [4], in experiment [5] and in experiment [6] was inactive. For the same compound, the result in experiment [18], in [7], in experiment [8], in [9], in experiment [20] and in [12] was inactive. In addition, the compound was classed as inactive in experiment [13], in experiment [14], in [15], in experiment [16] and in experiment [17]. For the same compound, the AC50 in experiment [10] is 37.3 µM (active).

In the case of `CC1(C)O[C@@H]2C[C@H]3[C@@H]4CCC5=CC(=O)C=C[C@]5(C)[C@@]4(F)[C@@H](O)C[C@]3(C)[C@]2(C(=O)CO)O1`, the result in experiment [1], in [3], in experiment [4], in experiment [5], in experiment [6] and in [18] was inactive. The result in experiment [7], in [9], in experiment [20], in experiment [11], in [12] and in experiment [13] was inactive. Besides, the result in experiment [14], in experiment [15], in [16] and in [17] was inactive. Further, the AC50 in experiment [2] was 0.419 µM (active); in experiment [10], 13.8 µM (active).

Regarding `CC1(C)C2=CCCC(C)(C)[C@]23CC[C@H]1C3`, the compound was called inactive in [1], in experiment [2], in experiment [3], in experiment [4], in experiment [5] and in experiment [19]. For the same compound, the result in experiment [8], in [9], in [20], in experiment [12], in experiment [13] and in experiment [15] was inactive. Besides, the result in [16] and in experiment [17] was inactive. For the same compound, the AC50 in experiment [7] is 100 µM (active); in experiment [10], 1.49 µM (active); in experiment [14] it was 53.2 µM (active).
